According to PubChem BioAssay (NCI):
This is part of a sample that, as a whole, favours compounds with a hit. Of some 83,000 tested, about 20% had one in any assay.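 Interpretation: 100, growth as untreated; towards 0, rising growth inhibition; 0, no net growth; 0 to -100, cell death. Compounds scoring below 10 were considered active.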 Calls of active or inactive are those of the source.

Assays:
Assay in all cases: NCI-60 one-dose screen, 48 h (100 = growth as untreated, 0 = no growth, -100 = all killed)
Settings in all cases: 10 µM unless noted
SK-MEL-2 melanoma = tested on: SK-MEL-2 melanoma
EKVX NSCLC = tested on: EKVX NSCLC
SN12C renal = tested on: SN12C renal
UO-31 renal = tested on: UO-31 renal
TK-10 renal = tested on: TK-10 renal
ACHN renal = tested on: ACHN renal
CAKI-1 renal = tested on: CAKI-1 renal
A498 renal = tested on: A498 renal
CCRF-CEM leukemia = tested on: CCRF-CEM leukemia
MOLT-4 leukemia = tested on: MOLT-4 leukemia
SR leukemia = tested on: SR leukemia
RPMI-8226 leukemia = tested on: RPMI-8226 leukemia
OVCAR-8 ovarian = tested on: OVCAR-8 ovarian
OVCAR-5 ovarian = tested on: OVCAR-5 ovarian
OVCAR-4 ovarian = tested on: OVCAR-4 ovarian
SK-OV-3 ovarian = tested on: SK-OV-3 ovarian
IGROV1 ovarian = tested on: IGROV1 ovarian
OVCAR-3 ovarian = tested on: OVCAR-3 ovarian
HS 578T breast = tested on: HS 578T breast
NCI/ADR-RES ovarian = tested on: NCI/ADR-RES ovarian

Measured: growth

C/C(=N/O)c1ccc(F)cc1
active: SK-MEL-2 melanoma 7.9% | ACHN renal -10.4%
inactive: EKVX NSCLC 105% | SN12C renal 81.4% | UO-31 renal 80.8% | TK-10 renal 92.8% | CAKI-1 renal 61% | A498 renal 111% | CCRF-CEM leukemia 87.2% | MOLT-4 leukemia 77.7% | SR leukemia 68% | RPMI-8226 leukemia 85.5% | OVCAR-8 ovarian 86.5% | OVCAR-5 ovarian 80.1% | OVCAR-4 ovarian 95.3% | SK-OV-3 ovarian 85.2% | IGROV1 ovarian 84.5% | OVCAR-3 ovarian 132% | HS 578T breast 95.6% | NCI/ADR-RES ovarian 77.7%

O=C1/C(=C/c2ccc(F)cc2)COc2ccc(O)c(O)c21
inactive: SK-MEL-2 melanoma 74.8% | EKVX NSCLC 51.4% | TK-10 renal 17.8% | A498 renal 105% | SR leukemia 18.9% | OVCAR-4 ovarian 43% | SK-OV-3 ovarian 69.1% | HS 578T breast 21.5%
active: SN12C renal -49.9% | UO-31 renal -96.9% | ACHN renal -67.1% | CAKI-1 renal 9.04% | CCRF-CEM leukemia 3.39% | MOLT-4 leukemia 4.21% | RPMI-8226 leukemia -2.78% | OVCAR-8 ovarian 6.23% | OVCAR-5 ovarian 1.54% | IGROV1 ovarian -21.8% | OVCAR-3 ovarian -2.58% | NCI/ADR-RES ovarian 1.04%

C1=C(N2CCCC2)CCC1
inactive: SK-MEL-2 melanoma 112% | EKVX NSCLC 95.2% | SN12C renal 98.1% | UO-31 renal 73.5% | TK-10 renal 121% | ACHN renal 111% | CAKI-1 renal 79.1% | A498 renal 109% | CCRF-CEM leukemia 106% | MOLT-4 leukemia 96.6% | SR leukemia 112% | RPMI-8226 leukemia 95.4% | OVCAR-8 ovarian 104% | OVCAR-5 ovarian 86.2% | OVCAR-4 ovarian 98.8% | SK-OV-3 ovarian 131% | IGROV1 ovarian 108% | OVCAR-3 ovarian 106% | HS 578T breast 102% | NCI/ADR-RES ovarian 104%

Cn1cc(-c2csc(-c3c[nH]c4ccc(Br)cc34)n2)c2cnccc21
active: SK-MEL-2 melanoma -65.7% | EKVX NSCLC -78.3% | SN12C renal -87.2% | UO-31 renal -96.3% | TK-10 renal -83.9% | ACHN renal -98.6% | CAKI-1 renal -97% | A498 renal -97.3% | CCRF-CEM leukemia -39% | MOLT-4 leukemia -58.3% | SR leukemia -30.9% | RPMI-8226 leukemia -40.3% | OVCAR-8 ovarian -60.5% | OVCAR-5 ovarian -95.7% | OVCAR-4 ovarian -84.8% | SK-OV-3 ovarian -95.5% | IGROV1 ovarian -77.8% | OVCAR-3 ovarian -91.9% | HS 578T breast -60.5% | NCI/ADR-RES ovarian -69.2%

Cc1cc(N)c2cc(NC(=O)/C=C\c3ccccc3Cl)ccc2n1
active: SK-MEL-2 melanoma -72.5% | EKVX NSCLC -71.8% | SN12C renal -81.7% | UO-31 renal -72.1% | TK-10 renal -90% | ACHN renal -85% | CAKI-1 renal -76% | A498 renal -88.3% | CCRF-CEM leukemia -74.2% | MOLT-4 leukemia -53.2% | SR leukemia 7.11% | RPMI-8226 leukemia -70.9% | OVCAR-8 ovarian -41.9% | OVCAR-5 ovarian -95.4% | OVCAR-4 ovarian -64.1% | SK-OV-3 ovarian -96.4% | IGROV1 ovarian -67.5% | OVCAR-3 ovarian -90.2% | HS 578T breast -72.3%
inactive: NCI/ADR-RES ovarian 48.9%

CCOC(=O)C1=NN(c2ccccc2)C(=O)/C1=C\N1C(=O)CC(=O)NC1=S
inactive: SK-MEL-2 melanoma 98% | EKVX NSCLC 103% | SN12C renal 95.6% | UO-31 renal 77.4% | TK-10 renal 96% | ACHN renal 101% | CAKI-1 renal 41.2% | A498 renal 104% | CCRF-CEM leukemia 96.2% | MOLT-4 leukemia 99% | SR leukemia 92.6% | RPMI-8226 leukemia 93.1% | OVCAR-8 ovarian 100% | OVCAR-5 ovarian 104% | OVCAR-4 ovarian 52.7% | SK-OV-3 ovarian 97.5% | IGROV1 ovarian 106% | OVCAR-3 ovarian 101% | HS 578T breast 102% | NCI/ADR-RES ovarian 95.9%

O=C1N(Cc2ccccc2Cl)c2ccccc2C12NN=C(c1cccc(Cl)c1)S2 (stereo not given)
inactive: RPMI-8226 leukemia 30.5% | IGROV1 ovarian 20.2%
active: SK-MEL-2 melanoma -23.1% | EKVX NSCLC -31% | SN12C renal -19.8% | UO-31 renal -58.3% | TK-10 renal -3.68% | ACHN renal -47.1% | CAKI-1 renal -30.7% | A498 renal -85.9% | CCRF-CEM leukemia 1.03% | MOLT-4 leukemia -18% | SR leukemia -1.58% | OVCAR-8 ovarian -23.5% | OVCAR-5 ovarian 9.45% | OVCAR-4 ovarian -13.9% | SK-OV-3 ovarian -5.89% | OVCAR-3 ovarian 4.87% | HS 578T breast 3.21% | NCI/ADR-RES ovarian -17%
